Results as given in PubChem BioAssay (Tox21).
Several values for one entry are separate records, joined by “and”; a condition that tells them apart may be missing. Equal entries are not always repeated. Results filed as inconclusive are left out. Some structures have more than one record in an assay (separate samples or runs), and their calls can disagree. Activity calls are given as the source filed them. Unless noted, calls come from the whole dose curve; as a rule, active = well fitted curve in the direction sought with a large enough effect in the repeat runs; inconclusive = weak or mixed curves; inactive = no such curve, though single readings can be large; an effect the other way counts as inactive or inconclusive.

Key:
[1] = qHTS assay to identify small molecule agonists of the hypoxia (HIF-1) signaling pathway - cell viability counter screen (AID 1224844; calls by dose curve; note: nearly all actives have a fitted effect of over 50% in size)
Summary of the method: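 CellTiter-Glo luminescence read-out, 30 min RT, taken in the same wells as the beta-lactamase HRE reporter assay; HRE-bla ME-180 cells, 0.5% dialyzed FBS, 17 hr compound treatment at 37C, 5% CO2.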

[2] = qHTS assay to identify small molecule agonists of H2AX (AID 1224845; active = well fitted activation curve with a large enough effect in the signal ratio in the repeat runs, not every such curve was filed as active; the % refers to the signal ratio)
Summary of the method: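 Wild-type CHO-K1 cells plated overnight, then exposed 3 hr at 37C to compounds at 15 concentrations (0.76% DMSO). Lysed, then HTRF anti-pH2AX(S139)-cryptate/anti-H2AX-d2 detection after 24 hr at room temperature; emissions 665 and 620 nm.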

[3] = qHTS assay to identify small molecule agonists of the hypoxia (HIF-1) signaling pathway (AID 1224846; active = well fitted activation curve with a large enough effect in the signal ratio in the repeat runs, not every such curve was filed as active; the % refers to the signal ratio)
Summary of the method: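 Beta-lactamase FRET read-out (CCF4-AM substrate) from ME-180 cells carrying an HRE-driven bla reporter, after 17 hrs compound exposure at 37C/5% CO2. Cells were seeded at 2,000 per well in 0.5% dialyzed FBS medium and preincubated 5 hrs.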

[4] = qHTS assay to identify small molecule agonists of H2AX - cell viability counter screen (AID 1224847; calls by dose curve; note: top concentration of the series differs between compounds; nearly all actives have a fitted effect of over 30% in size)
Summary of the method: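 Viability of CHO-K1 (wild type) cells after 3 hr compound exposure was measured by CellTiter-Glo luminescence.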

[5] = qHTS assay to identify small molecule antagonists of the estrogen related receptor (ERR) signaling pathway from Tox21 library (AID 1224848); note: nearly all actives have a fitted effect of over 50% in size; note: potency is the fitted concentration of half-maximal effect
Summary of the method: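 First, 2,000 ERR cells per well were plated and held 6 h at 37 C/5% CO2. Next, compounds in DMSO were pinned in and left 18 h at 37 C. Finally, ONE-Glo was added and luminescence read after 30 min at room temperature.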

[6] = qHTS RealTime-Glo MT Cell Viability Assay in HEK293 cells - 32 hour (AID 1224868); note: nearly all actives have a fitted effect of over 50% in size; note: potency is the fitted concentration of half-maximal effect
Summary of the method: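 HEK293 cells were seeded at 600 cells/well together with NanoLuc luciferase and cell-permeant prosubstrate, preincubated 5 h at 37 C/5% CO2, then given compound in DMSO by pintool. Luminescence from viable-cell prosubstrate reduction was read repeatedly over 40 h.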

[7] = A CellTox Green Cytotoxicity Assay to monitor cytotoxicity in HEK293 cells - 0 hour (AID 1224869); note: nearly all actives have a fitted effect of over 50% in size
Summary of the method: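 Read-out: fluorescence of a cell-impermeant cyanine dye staining DNA of dead cells, proportional to cytotoxicity. HEK293, 600 cells/well with reagent, compound (23 nL DMSO) added after 5 h; reads at 0, 8, 16, 24, 32, 40 h.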

[8] = qHTS RealTime-Glo MT Cell Viability Assay in HepG2 cells - 40 hour (AID 1224870); note: nearly all actives have a fitted effect of over 50% in size
Summary of the method: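 HepG2 cells mixed with RealTime-Glo MT reagents (NanoLuc plus cell-permeant prosubstrate) were seeded at 600 cells/well, incubated 5 h at 37 C/5% CO2, then pinned with compounds in DMSO; nonlytic luminescence tracked viability during 40 h treatment.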

[9] = qHTS RealTime-Glo MT Cell Viability Assay in HepG2 cells - 24 hour (AID 1224867); note: nearly all actives have a fitted effect of over 50% in size
Summary of the method: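 HepG2 cells were seeded at 600 cells/well together with NanoLuc luciferase and a cell-permeant prosubstrate, preincubated 5 h at 37 C/5% CO2, then pin-dosed with compounds in DMSO. Nonlytic luminescence from viable cells was read at each time point.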

[10] = qHTS assay to identify small molecule agonists of the estrogen related receptor (ERR) signaling pathway from Tox21 library (AID 1224849; calls by dose curve; note: nearly all actives have a fitted effect of over 15% in size); details: ERR reporter cell line, ONE-Glo luciferase, 18 h; at 92.4 µM (top of the series)
Summary of the method: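 Luminescence readout (ONE-Glo, 30 min RT) after 18 h compound exposure at 37 C of NTP-supplied ERR reporter cells; cells were plated 6 h before compound addition by pin tool.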
% is set by controls: 0 for no effect and ±100 for the full control effect.

CC(=O)OC(C)(C)C1CC=C(C)CC1 (stereo not drawn)
inactive: Potency [1] | Potency [2] | outcome [3] | Potency [4] | Potency [5] | Potency [6] | Potency [7] | Potency [8]

NC(=O)NC(N)=O
inactive: Potency [1] | Potency [2] | outcome [3] | Potency [4] | Potency [9] | Potency [6] | Potency [7] | Potency [8]

CCCN(CCC)C(=O)SCC
inactive: Potency [1] | Potency [2] | outcome [3] | Potency [4] | Potency [9] | Potency [6] | Potency [7] | Potency [8]

OC1CCCCC1
inactive: Potency [1] | Potency [2] | outcome [3] | Potency [4] | Potency [9] | Potency [6] | Potency [7] | Potency [8]

O=[N+]([O-])c1cc(C(F)(F)F)ccc1Cl
inactive: Potency [1] | Potency [2] | outcome [3] | Potency [4] | Potency [5] | Potency [9] | Potency [6] | Potency [7] | Potency [8]

NC1CCCCC1N (stereo not drawn)
inactive: Potency [1] | Potency [2] | outcome [3] | Potency [4] | Potency [5] | Potency [9] | Potency [6] | Potency [7] | Potency [8]

CCCOC(=O)NCCCN(C)C
inactive: Potency [1] | Potency [2] | outcome [3] | Potency [4] | Potency [9] | Potency [6] | Potency [7] | Potency [8]

C=CC(=O)NCOCCCC
inactive: Potency [1] | Potency [2] | outcome [3] | Potency [4] | Potency [9] | Potency [6] | Potency [7] | Potency [8]

CC(=O)OCc1ccc2c(c1)OCO2
inactive: Potency [1] | Potency [2] | outcome [3] | Potency [4] | Potency [5] | Potency [6] | Potency [7] | Potency [8]

Cc1ccc(Cl)cc1
inactive: Potency [1] | Potency [2] | outcome [3] | Potency [4] | Potency [9] | Potency [6] | Potency [7] | Potency [8]

COc1ccc2cc3[n+](cc2c1OC)CCc1cc2c(cc1-3)OCO2
active: Potency [5] 976 nM and 3.35 µM | Potency [6] 4.93 µM and 10.7 µM
inactive: Potency [1] | Potency [2] | outcome [3] | Potency [4] | Potency [7] | Potency [8]

CC1(C)[C@@H](O[C@H]2O[C@H](C(=O)O)[C@@H](O)[C@H](O)[C@H]2O[C@@H]2O[C@H](C(=O)O)[C@@H](O)[C@H](O)[C@H]2O)CC[C@]2(C)[C@H]3C(=O)C=C4[C@@H]5C[C@@](C)(C(=O)O)CC[C@]5(C)CC[C@@]4(C)[C@]3(C)CC[C@@H]12
inactive: Potency [1] | Potency [2] | outcome [3] | Potency [4] | Potency [5] | Potency [6] | Potency [7] | Potency [8]

CCCCCCCCCCCCCC(=O)O
inactive: Potency [1] | Potency [2] | outcome [3] | Potency [4] | Potency [5] | Potency [9] | Potency [6] | Potency [7] | Potency [8]

COc1cc(NC(=O)CC(C)=O)c(OC)cc1Cl
inactive and 11 µM (active): Potency [6]
inactive: Potency [1] | Potency [2] | outcome [3] | Potency [4] | Potency [5] | Potency [7] | Potency [8]

C=C(C)CC(C)(C)C
inactive: Potency [1] | Potency [2] | outcome [3] | Potency [4] | Potency [9] | Potency [6] | Potency [7] | Potency [8]

Cc1cc(C)cc(O)c1
inactive: Potency [1] | Potency [2] | outcome [3] | Potency [4] | Potency [5] | Potency [9] | Potency [6] | Potency [7] | Potency [8]

C1CCCNCC1
inactive: Potency [1] | Potency [2] | outcome [3] | Potency [4] | Potency [5] | activity change, positive = activation [10] 1.64% and -2.2% | Potency [6] | Potency [7] | Potency [8]

C=C1C[C@]23C[C@@]1(O)CC[C@H]2[C@@]12C=C[C@H](O)[C@@](C)(C(=O)O1)[C@H]2[C@@H]3C(=O)O
inactive: Potency [1] | Potency [2] | outcome [3] | Potency [4] | Potency [5] | activity change, positive = activation [10] 4.32% and 5.25% | Potency [6] | Potency [7] | Potency [8]

CC(COCC(C)OC(=O)c1ccccc1)OC(=O)c1ccccc1 (stereo not drawn)
inactive: Potency [1] | Potency [2] | outcome [3] | Potency [4] | Potency [5] | Potency [9] | Potency [7] | Potency [8]

N#CCC(=O)O
inactive: Potency [1] | Potency [2] | outcome [3] | Potency [4] | Potency [5] | Potency [6] | Potency [7] | Potency [8]

CCCCC(=O)O
inactive: Potency [1] | Potency [2] | outcome [3] | Potency [4] | Potency [9] | Potency [6] | Potency [7] | Potency [8]

COc1ccccc1[N+](=O)[O-]
inactive: Potency [1] | Potency [2] | outcome [3] | Potency [4] | Potency [5] | activity change, positive = activation [10] 2.88% | Potency [9] | Potency [6] | Potency [7] | Potency [8]

OC[C@H]1O[C@@H](Oc2ccc(O)cc2)[C@H](O)[C@@H](O)[C@@H]1O
inactive: Potency [1] | Potency [2] | outcome [3] | Potency [4] | Potency [5] | Potency [9] | Potency [6] | Potency [7] | Potency [8]

O=C(O)Cc1c[nH]c2ccccc12
inactive: Potency [1] | Potency [2] | outcome [3] | Potency [4] | Potency [5] | Potency [6] | Potency [7] | Potency [8]

OCC(CO)(CO)CO
inactive: Potency [1] | Potency [2] | outcome [3] | Potency [4] | Potency [9] | Potency [6] | Potency [7] | Potency [8]

COC(=O)OC
inactive: Potency [1] | Potency [2] | outcome [3] | Potency [4] | Potency [5] | Potency [9] | Potency [6] | Potency [7] | Potency [8]
